Experimental data reported in the supplement of paper PMC10849652.
Of roughly 8,800 targets only a part is listed; those with a hit were picked by preference. About 0.5% of all pairs of compound and target were hits. Unmarked numbers belong to inactive results.

Experiments:
Assay in all cases: log2 fold change, soluble protein after heating vs DMSO (PISA); higher = thermal stabilisation; K562 lysate, 10 uM; active = over 0.2 and 3.5 SD of the protein, either way, in both replicates (recomputed)
[1] = compound: CN1CC[C@H](c2c(O)cc(O)c3c(=O)cc(-c4ccccc4Cl)oc23)[C@H](O)C1 [alvocidib]
Method in brief: (§1)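 K562 pellets were dounce-homogenised in PBS pH 7.4 with 1 mM MgCl2, and the crude extract at 1 mg/mL protein was treated with 10 μM compound for 30 min. Aliquots were heated for 3 min across 48°C-58°C, pooled, and brought to 0.5% NP-40 at 4°C; soluble protein was the supernatant after 21,000xg for 90 min. Soluble protein was quantified by TMTpro 16plex LC-MS/MS with channel sums equalised, and reported as log2 fold change in thermal stability against DMSO controls, with values from duplicates.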

[2] = compound: CN1CCc2c(c3ccccc3n2Cc2ccc(C(=O)NO)cc2)C1 [Tubastatin A]
Method in brief: as §1

[3] = compound: CNC(=O)C1=CC=CC=C1NC2=NC(=NC=C2Cl)NC3=C(C=C(C=C3)N4CCOCC4)OC
Method in brief: as §1

[4] = compound: CNC(=O)c1ccc(Nc2ncc(C(F)(F)F)c(NCc3nccnc3N(C)S(C)(=O)=O)n2)cc1 [defactinib]
Method in brief: as §1

[5] = compound: CNc1nc(-c2ccc3c(N)n[nH]c3c2)cc(N2C[C@@H](C(=O)NC3CCCCC3)CC[C@H]2C)n1
Method in brief: as §1

[6] = compound: COC(=O)N[C@@H](C)CNc1nccc(-c2cn(C(C)C)nc2-c2cc(Cl)cc(NS(C)(=O)=O)c2F)n1 [encorafenib]
Method in brief: as §1

[7] = compound: COC(=O)[C@H](CCSC)NC(=O)C1=C(C=C(C=C1)NC[C@H](CS)N)C2=CC=CC=C2
Method in brief: as §1

[8] = compound: COc1cc(Nc2ncc3c(n2)-c2ccc(Cl)cc2C(c2c(F)cccc2OC)=NC3)ccc1C(=O)O [alisertib]
Method in brief: as §1

[9] = compound: COc1cc2nc(-c3cc(F)ccc3O)nc(N[C@@H]3CNC[C@H]3C(C)(C)O)c2cc1OC
Method in brief: as §1

[10] = compound: COc1cc2ncnc(Nc3ccc(F)c(Cl)c3)c2cc1OCCCN1CCOCC1 [gefitinib]
Method in brief: as §1

[11] = compound: CS(=O)(=O)CCNCc1ccc(-c2ccc3ncnc(Nc4ccc(OCc5cccc(F)c5)c(Cl)c4)c3c2)o1 [lapatinib]
Method in brief: as §1

[12] = compound: CS(=O)(=O)N1CCN(Cc2cc3nc(-c4cccc5[nH]ncc45)nc(N4CCOCC4)c3s2)CC1 [pictilisib]
Method in brief: as §1

[13] = compound: C[C@@H](Oc1cc(-c2cnn(C3CCNCC3)c2)cnc1N)c1c(Cl)ccc(F)c1Cl [crizotinib]
Method in brief: as §1

[14] = compound: C[C@H](C1=CC=C(C=C1)C(=O)NC2=C3C=CNC3=NC=C2)N
Method in brief: as §1

[15] = compound: C[C@H](Nc1ncnc2nc[nH]c12)c1cc2cccc(Cl)c2c(=O)n1-c1ccccc1 [duvelisib]
Method in brief: as §1

[16] = compound: Cc1cc(Nc2cc(CN3CCOCC3)c3nc(C)c(Cc4ccc(Cl)cc4F)n3n2)n[nH]1 [gandotinib]
Method in brief: as §1

[17] = compound: Cc1cc(Nc2cc(N3CCN(C)CC3)nc(Sc3ccc(NC(=O)C4CC4)cc3)n2)n[nH]1 [tozasertib]
Method in brief: as §1

[18] = compound: Cc1ccc(-n2nc(C(C)(C)C)cc2NC(=O)Nc2ccc(OCCN3CCOCC3)c3ccccc23)cc1 [doramapimod]
Method in brief: as §1

[19] = compound: Cc1ccc(NC(=O)c2ccc(CN3CC[C@H](N(C)C)C3)c(C(F)(F)F)c2)cc1Nc1nccc(-c2cncnc2)n1 [bafetinib]
Method in brief: as §1

[20] = compound: Cc1cccc(CC(=O)N2CCc3c2ccc(-c2cn(C)c4ncnc(N)c24)c3F)n1
Method in brief: as §1

UniProt Q9BTT4, sequence (Q9BTT4 whole entry, looked up): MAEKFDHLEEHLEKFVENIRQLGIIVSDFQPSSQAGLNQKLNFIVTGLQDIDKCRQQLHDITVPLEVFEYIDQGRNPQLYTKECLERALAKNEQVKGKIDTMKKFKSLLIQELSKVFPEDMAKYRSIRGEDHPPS
UniProt Q96II8, sequence (Q96II8 whole entry, looked up): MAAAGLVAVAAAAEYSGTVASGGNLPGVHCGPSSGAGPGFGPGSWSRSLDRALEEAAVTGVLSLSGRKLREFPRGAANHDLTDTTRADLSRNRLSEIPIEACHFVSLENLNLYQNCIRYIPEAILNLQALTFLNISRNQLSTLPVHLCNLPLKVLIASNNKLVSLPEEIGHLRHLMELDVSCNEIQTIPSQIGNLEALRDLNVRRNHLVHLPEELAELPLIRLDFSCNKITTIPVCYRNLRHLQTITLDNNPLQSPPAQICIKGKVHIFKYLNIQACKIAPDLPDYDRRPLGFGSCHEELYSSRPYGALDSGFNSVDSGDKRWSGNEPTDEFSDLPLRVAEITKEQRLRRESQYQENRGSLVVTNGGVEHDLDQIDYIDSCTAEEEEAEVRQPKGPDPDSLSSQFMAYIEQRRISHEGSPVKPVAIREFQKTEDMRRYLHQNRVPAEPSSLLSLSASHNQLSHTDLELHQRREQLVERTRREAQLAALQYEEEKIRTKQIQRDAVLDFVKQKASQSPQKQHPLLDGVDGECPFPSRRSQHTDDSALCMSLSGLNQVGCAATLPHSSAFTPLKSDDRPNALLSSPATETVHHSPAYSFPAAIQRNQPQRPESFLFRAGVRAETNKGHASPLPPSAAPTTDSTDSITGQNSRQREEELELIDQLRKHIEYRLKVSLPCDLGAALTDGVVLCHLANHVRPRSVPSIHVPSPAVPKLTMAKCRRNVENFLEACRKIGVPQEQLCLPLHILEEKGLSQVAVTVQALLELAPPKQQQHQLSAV
UniProt Q8NG31, sequence (Q8NG31 whole entry, looked up): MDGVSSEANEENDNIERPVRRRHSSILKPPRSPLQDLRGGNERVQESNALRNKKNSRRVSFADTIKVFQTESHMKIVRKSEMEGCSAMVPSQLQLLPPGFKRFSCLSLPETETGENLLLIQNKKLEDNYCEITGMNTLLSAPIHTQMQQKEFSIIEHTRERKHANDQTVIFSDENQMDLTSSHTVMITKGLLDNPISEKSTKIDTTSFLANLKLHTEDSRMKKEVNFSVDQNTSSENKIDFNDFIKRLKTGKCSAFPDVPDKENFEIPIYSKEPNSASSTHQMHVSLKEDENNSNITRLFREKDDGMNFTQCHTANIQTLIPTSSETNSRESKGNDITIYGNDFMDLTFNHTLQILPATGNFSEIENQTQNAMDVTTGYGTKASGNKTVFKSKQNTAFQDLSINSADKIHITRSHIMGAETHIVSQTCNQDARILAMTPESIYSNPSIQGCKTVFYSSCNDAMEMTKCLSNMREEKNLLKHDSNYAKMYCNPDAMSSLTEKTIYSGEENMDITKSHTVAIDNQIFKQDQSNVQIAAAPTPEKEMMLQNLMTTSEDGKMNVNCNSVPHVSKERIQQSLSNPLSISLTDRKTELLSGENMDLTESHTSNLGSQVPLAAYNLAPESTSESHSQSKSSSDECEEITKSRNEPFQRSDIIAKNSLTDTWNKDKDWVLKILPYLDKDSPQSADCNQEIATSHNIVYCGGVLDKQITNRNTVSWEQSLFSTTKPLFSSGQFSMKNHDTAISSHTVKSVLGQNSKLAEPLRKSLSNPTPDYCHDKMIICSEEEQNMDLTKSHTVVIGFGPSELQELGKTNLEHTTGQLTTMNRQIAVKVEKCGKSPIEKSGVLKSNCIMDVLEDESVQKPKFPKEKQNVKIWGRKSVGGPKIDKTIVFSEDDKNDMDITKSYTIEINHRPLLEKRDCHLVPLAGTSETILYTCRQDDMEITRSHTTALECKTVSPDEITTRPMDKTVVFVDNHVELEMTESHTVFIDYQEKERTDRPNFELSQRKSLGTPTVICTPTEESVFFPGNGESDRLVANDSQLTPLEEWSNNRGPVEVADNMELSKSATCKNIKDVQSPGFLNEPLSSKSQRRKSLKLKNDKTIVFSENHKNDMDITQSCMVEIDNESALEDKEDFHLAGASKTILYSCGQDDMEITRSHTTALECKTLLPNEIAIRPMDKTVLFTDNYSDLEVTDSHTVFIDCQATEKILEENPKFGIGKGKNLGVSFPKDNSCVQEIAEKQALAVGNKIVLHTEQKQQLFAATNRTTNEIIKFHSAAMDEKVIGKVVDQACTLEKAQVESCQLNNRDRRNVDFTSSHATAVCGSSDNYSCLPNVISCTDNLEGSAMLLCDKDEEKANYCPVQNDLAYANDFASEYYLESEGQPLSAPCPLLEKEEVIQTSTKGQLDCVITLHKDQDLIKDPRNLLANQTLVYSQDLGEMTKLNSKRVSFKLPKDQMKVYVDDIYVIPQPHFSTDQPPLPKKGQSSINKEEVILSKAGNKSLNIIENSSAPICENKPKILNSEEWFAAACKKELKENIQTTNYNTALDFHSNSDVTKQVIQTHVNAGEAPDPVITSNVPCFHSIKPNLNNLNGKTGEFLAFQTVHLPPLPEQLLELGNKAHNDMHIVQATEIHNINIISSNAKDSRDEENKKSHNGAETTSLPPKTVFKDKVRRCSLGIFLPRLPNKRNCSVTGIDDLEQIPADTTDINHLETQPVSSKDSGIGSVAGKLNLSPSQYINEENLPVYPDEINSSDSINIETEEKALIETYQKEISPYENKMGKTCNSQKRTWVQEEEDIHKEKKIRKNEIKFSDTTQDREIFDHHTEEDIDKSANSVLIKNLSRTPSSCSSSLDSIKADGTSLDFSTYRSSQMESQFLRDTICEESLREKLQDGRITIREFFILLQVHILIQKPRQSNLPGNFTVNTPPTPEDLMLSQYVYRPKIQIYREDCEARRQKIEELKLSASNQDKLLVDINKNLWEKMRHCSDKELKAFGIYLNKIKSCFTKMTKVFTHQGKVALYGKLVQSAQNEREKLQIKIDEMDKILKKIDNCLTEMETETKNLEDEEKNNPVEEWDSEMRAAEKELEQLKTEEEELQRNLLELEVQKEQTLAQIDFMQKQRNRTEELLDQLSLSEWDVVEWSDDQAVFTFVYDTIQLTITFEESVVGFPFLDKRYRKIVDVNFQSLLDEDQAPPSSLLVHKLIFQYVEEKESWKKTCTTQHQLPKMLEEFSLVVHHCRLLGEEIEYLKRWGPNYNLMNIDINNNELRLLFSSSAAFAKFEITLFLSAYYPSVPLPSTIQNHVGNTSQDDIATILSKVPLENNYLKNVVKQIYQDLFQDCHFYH
UniProt Q8WV92, sequence (Q8WV92 whole entry, looked up): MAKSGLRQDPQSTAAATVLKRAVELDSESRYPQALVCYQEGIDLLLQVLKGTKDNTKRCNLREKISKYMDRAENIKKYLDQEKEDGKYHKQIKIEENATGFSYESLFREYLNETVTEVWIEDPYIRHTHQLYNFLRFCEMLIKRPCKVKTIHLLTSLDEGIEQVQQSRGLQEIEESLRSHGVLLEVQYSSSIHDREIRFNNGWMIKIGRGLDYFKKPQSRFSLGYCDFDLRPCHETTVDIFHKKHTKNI
UniProt Q9HD34, sequence (Q9HD34 whole entry, looked up): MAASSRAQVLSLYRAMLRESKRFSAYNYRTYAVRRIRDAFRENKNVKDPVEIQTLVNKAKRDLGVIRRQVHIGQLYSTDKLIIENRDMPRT
UniProt Q9UBB5, sequence (Q9UBB5 whole entry, looked up): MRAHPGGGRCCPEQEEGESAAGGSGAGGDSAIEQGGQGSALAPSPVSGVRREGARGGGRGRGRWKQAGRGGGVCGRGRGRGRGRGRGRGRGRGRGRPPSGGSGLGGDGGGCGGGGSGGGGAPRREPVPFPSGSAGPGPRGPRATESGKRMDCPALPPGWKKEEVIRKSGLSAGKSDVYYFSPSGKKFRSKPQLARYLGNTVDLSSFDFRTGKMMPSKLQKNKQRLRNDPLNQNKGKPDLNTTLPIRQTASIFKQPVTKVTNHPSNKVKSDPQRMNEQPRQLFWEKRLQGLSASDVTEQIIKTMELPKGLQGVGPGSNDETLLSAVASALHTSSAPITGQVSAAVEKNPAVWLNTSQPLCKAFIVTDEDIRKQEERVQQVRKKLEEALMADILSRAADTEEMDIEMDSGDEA
UniProt Q6ZWT7, sequence (Q6ZWT7 whole entry, looked up): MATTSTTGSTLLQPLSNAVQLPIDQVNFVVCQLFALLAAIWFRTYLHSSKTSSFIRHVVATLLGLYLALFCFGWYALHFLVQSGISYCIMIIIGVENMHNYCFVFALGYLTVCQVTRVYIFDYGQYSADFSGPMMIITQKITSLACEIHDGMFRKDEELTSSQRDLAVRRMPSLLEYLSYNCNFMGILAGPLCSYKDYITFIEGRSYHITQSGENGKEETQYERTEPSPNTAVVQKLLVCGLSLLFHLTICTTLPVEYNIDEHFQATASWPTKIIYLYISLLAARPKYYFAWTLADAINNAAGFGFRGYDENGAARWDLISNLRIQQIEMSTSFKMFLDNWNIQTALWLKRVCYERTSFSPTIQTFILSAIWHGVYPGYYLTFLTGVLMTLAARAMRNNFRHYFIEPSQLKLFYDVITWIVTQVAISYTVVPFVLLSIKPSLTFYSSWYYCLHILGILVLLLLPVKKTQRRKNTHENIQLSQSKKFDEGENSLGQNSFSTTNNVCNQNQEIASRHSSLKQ
UniProt P34949, sequence (P34949 whole entry, looked up): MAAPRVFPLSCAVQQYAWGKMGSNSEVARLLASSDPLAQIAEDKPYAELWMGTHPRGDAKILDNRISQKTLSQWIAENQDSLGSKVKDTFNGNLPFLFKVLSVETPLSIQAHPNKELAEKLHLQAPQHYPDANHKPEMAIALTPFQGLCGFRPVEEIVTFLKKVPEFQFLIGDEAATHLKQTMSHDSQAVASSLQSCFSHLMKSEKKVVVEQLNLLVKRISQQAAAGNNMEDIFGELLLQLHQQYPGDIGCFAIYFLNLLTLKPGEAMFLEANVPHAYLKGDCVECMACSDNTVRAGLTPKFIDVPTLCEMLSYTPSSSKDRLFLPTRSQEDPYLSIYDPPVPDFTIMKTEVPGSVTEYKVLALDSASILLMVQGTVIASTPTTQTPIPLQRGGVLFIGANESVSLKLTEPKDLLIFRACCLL

Row | Target | log2 fold change [1] | log2 fold change [2] | log2 fold change [3] | log2 fold change [4] | log2 fold change [5] | log2 fold change [6] | log2 fold change [7] | log2 fold change [8] | log2 fold change [9] | log2 fold change [10] | log2 fold change [11] | log2 fold change [12] | log2 fold change [13] | log2 fold change [14] | log2 fold change [15] | log2 fold change [16] | log2 fold change [17] | log2 fold change [18] | log2 fold change [19] | log2 fold change [20]
1 | KNL1 (UniProt Q8NG31) | -0.008 | -0.073 | 0.024 | -0.007 | 0.018 | 0.043 | 0.055 | -0.032 | 0.004 | 0.008 | 0.007 | -0.031 | -0.015 | -0.011 | -0.001 | -0.032 | -0.027 | 0.008 | -0.017 | 0.016
2 | LRCH3 (UniProt Q96II8) | 0 | -0.238 | -0.003 | -0.002 | 0.069 | 0.021 | 0.045 | 0.021 | -0.012 | -0.075 | -0.008 | -0.08 | -0.114 | -0.046 | -0.012 | 0.027 | 0.012 | 0.099 | -0.104 | 0.059
3 | MAST4 (UniProt O15021) | 0.042 | -0.11 | 0.394 | 0.282 | -0.173 | -0.036 | 0.006 | -0.043 | 0.032 | -0.066 | -0.12 | 0.122 | 0.079 | -0.065 | -0.089 | 0.374 | 0.274 | -0.121 | -0.103 | 0.017
4 | LYRM4 (UniProt Q9HD34) | 0.013 | 0.068 | -0.042 | 0 | 0.036 | -0.008 | 0 | 0.007 | 0 | 0.008 | -0.036 | -0.026 | -0.034 | 0.413 (active) | 0.031 | -0.095 | -0.021 | -0.047 | 0.008 | -0.007
5 | MBD2 (UniProt Q9UBB5) | 0.026 | -0.06 | 0.001 | 0.022 | 0.083 | 0.013 | -0.061 | 0.031 | 0.024 | -0.016 | -0.009 | 0.017 | 0.006 | -0.035 | 0.02 | -0.004 | 0.029 | 0.045 | -0.006 | -0.032
6 | MED10 (UniProt Q9BTT4) | 0.038 | 0.041 | 0.042 | 0.068 | 0.045 | 0.11 | -0.185 | 0.082 | -0.03 | -0.045 | 0.107 | 0.232 | 0.016 | -0.024 | 0.016 | 0.04 | -0.057 | 0.014 | 0.187 | 0.055
7 | MITD1 (UniProt Q8WV92) | 0.021 | 0.046 | 0.044 | -0.038 | -0.026 | -0.04 | 0.143 | 0.041 | 0.018 | 0.022 | 0.003 | -0.032 | 0.046 | 0.086 | 0.055 | 0.025 | -0.015 | -0.049 | -0.118 | -0.085
8 | MPI (UniProt P34949) | 0.051 | 0.024 | -0.02 | -0.007 | 0.035 | -0.01 | 0.477 (active) | 0.018 | 0.01 | -0.014 | 0.02 | -0.017 | -0.029 | 0.174 | 0.007 | -0.055 | -0.043 | 0.032 | 0.013 | -0.014
9 | LAS1L (UniProt Q9Y4W2) | -0.015 | -0.127 | -0.024 | -0.02 | 0.016 | -0.04 | 0.06 | -0.011 | 0.01 | -0.013 | -0.004 | -0.033 | -0.05 | -0.051 | -0.003 | 0.017 | 0.043 | 0.011 | -0.004 | 0.233 (active)
10 | MBOAT2 (UniProt Q6ZWT7) | -0.024 | 0 | 0.079 | 0.002 | -0.025 | 0.156 | -0.073 | -0.003 | 0.034 | 0.064 | -0.067 | 0.061 | -0.005 | -0.175 | 0.009 | 0.319 (active) | 0.106 | -0.12 | -0.049 | 0.281
11 | MRPL10 isoform 2 (UniProt Q7Z7H8) | 0.024 | -0.013 | -0.035 | 0.023 | 0.074 | 0.031 | 0.183 | 0.028 | -0.025 | -0.019 | -0.02 | -0.041 | -0.104 | 0.152 | 0.034 | -0.037 | -0.01 | 0.104 | -0.059 | -0.012
12 | MIPEP (UniProt Q99797) | 0.027 | 0.011 | -0.03 | 0.025 | -0.067 | -0.012 | 0.154 | -0.038 | -0.009 | -0.007 | -0.013 | -0.031 | 0.041 | -0.004 | -0.022 | -0.049 | 0.072 | -0.059 | 0.016 | 0.04
13 | KIF4A (UniProt O95239) | 0.006 | -0.145 | 0.022 | 0.006 | 0.005 | -0.014 | 0.154 | -0.041 | -0.035 | -0.018 | 0.007 | -0.002 | -0.043 | 0.012 | -0.029 | -0.061 | 0.021 | 0 | -0.066 | -0.006
14 | KIF21A isoform 5 (UniProt Q7Z4S6) | 0.106 | -0.066 | 0.022 | 0.007 | 0.008 | -0.016 | 0.09 | -0.033 | -0.002 | -0.012 | -0.014 | -0.018 | -0.021 | 0.157 | -0.032 | -0.077 | 0.005 | 0.019 | -0.019 | -0.062
15 | LUZP1 (UniProt Q86V48) | -0.027 | -0.061 | 0.099 | -0.056 | 0.004 | 0.023 | -0.074 | -0.014 | 0.012 | 0.039 | -0.006 | -0.02 | -0.012 | 0.008 | -0.026 | 0.036 | -0.011 | -0.009 | -0.034 | -0.011
16 | KIF15 (UniProt Q9NS87) | -0.002 | -0.058 | 0.006 | -0.011 | 0.006 | 0.01 | 0.121 | -0.013 | -0.014 | 0.003 | -0.02 | 0.006 | -0.017 | 0 | -0.002 | -0.017 | 0.008 | 0.006 | -0.025 | 0.033
